Measurements: article PMC7862700, “An all-to-all approach to the identification of sequence-specific readers for epigenetic DNA modifications on cytosine”

Tests used:
Experiment in all cases: DAPPL (digital affinity profiling via proximity ligation, sequencing); 10 mM Tris-HCl pH 7.5, 50 mM NaCl, 1 mM DTT, 4% glycerol, room temperature, 30 min; GST-TFs on glutathione beads, 16-mer random dsDNA library, 0.1% formaldehyde crosslink after washing; high values mean tight binding
Details in all cases: protein: recombinant; tags: N-terminal GST; dsDNA, one strand shown
FLI1 = target: T1, FLI1 (Homo sapiens, UniProt Q01543 1-452)
T1 sequence: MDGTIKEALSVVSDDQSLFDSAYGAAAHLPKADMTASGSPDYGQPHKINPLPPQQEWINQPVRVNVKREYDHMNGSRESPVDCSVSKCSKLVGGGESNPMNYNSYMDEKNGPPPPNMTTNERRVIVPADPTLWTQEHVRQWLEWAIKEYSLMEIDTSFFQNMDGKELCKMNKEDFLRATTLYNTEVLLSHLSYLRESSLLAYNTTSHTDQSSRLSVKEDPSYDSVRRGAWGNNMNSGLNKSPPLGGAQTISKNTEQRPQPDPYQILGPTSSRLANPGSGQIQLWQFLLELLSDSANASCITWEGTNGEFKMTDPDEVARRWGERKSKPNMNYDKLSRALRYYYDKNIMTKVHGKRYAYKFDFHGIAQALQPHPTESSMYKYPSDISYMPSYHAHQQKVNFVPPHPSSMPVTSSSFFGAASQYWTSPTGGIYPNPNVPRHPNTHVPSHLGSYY
In short: (§1)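 Human transcription factors carrying a GST fusion were produced in yeast, bound to glutathione beads, tagged with DNA barcodes and pooled together with a tag-only sample. Each pool was held with 200 nmole of a random double-stranded 16-mer DNA library in Tris/NaCl/DTT/glycerol buffer for 30 min at room temperature, then washed, crosslinked in 0.1% formaldehyde, proximity-ligated with BsaI/T4 ligase (1 h, 37 °C), PCR-amplified and sequenced on an Illumina NextSeq500. Binding signal is the read frequency of each hexamer for a given factor divided by its frequency in the tag-only sample.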

ELK1 = target: T2, ELK1 (Homo sapiens, UniProt P19419 1-428)
T2 sequence: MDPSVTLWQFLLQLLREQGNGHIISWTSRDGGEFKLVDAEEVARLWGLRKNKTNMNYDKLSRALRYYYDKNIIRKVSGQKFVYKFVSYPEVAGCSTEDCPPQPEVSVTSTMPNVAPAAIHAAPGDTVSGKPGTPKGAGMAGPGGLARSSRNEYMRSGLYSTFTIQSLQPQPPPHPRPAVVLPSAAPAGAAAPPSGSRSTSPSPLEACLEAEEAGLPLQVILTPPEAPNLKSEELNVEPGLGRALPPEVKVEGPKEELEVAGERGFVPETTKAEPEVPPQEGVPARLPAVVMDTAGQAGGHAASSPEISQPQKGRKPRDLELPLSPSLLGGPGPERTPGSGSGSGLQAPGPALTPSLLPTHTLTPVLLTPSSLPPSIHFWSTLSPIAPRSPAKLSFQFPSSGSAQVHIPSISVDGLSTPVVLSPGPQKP
In short: as §1

ELF1 = ELF1 (Homo sapiens, UniProt P32519 1-619)
Chain of ELF1 (P32519 whole entry): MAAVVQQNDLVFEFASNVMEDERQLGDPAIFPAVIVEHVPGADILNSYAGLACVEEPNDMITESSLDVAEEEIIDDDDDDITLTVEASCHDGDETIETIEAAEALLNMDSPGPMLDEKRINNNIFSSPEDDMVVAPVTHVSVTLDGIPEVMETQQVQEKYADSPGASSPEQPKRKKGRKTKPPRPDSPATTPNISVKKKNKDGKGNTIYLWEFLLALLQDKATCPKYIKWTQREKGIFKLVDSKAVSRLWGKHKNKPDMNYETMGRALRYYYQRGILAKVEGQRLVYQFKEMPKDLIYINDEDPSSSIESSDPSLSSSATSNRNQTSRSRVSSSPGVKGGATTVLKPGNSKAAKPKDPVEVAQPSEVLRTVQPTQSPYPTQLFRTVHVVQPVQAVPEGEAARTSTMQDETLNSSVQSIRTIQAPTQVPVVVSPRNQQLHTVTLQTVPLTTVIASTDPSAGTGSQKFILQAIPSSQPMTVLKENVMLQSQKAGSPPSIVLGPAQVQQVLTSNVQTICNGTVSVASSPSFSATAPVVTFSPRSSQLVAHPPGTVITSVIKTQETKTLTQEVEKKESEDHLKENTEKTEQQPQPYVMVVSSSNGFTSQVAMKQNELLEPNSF
In short: as §1

EHF = target: T3, EHF (Homo sapiens, UniProt Q9NZC4 1-300)
T3 sequence: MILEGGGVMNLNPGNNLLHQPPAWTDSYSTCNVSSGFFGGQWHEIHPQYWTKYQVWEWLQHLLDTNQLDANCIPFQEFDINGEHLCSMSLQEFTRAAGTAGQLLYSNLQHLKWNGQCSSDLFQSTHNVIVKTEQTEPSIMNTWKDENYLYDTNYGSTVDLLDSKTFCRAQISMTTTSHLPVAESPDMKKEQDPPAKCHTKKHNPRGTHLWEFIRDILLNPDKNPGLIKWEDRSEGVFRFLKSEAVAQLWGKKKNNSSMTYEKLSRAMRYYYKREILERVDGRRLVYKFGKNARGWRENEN
In short: as §1

SPIB = SPIB (Homo sapiens, UniProt Q01892 1-262)
Chain of SPIB (Q01892 whole entry): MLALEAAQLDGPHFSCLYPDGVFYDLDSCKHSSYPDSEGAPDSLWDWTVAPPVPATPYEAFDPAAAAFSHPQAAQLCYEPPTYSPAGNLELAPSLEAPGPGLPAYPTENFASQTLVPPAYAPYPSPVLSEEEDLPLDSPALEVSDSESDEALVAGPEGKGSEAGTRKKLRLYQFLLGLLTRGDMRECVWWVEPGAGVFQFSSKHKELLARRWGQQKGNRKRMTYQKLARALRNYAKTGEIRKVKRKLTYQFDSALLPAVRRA
In short: as §1

ELK3 = target: T4, ELK3 (Homo sapiens, UniProt P41970 1-407)
T4 sequence: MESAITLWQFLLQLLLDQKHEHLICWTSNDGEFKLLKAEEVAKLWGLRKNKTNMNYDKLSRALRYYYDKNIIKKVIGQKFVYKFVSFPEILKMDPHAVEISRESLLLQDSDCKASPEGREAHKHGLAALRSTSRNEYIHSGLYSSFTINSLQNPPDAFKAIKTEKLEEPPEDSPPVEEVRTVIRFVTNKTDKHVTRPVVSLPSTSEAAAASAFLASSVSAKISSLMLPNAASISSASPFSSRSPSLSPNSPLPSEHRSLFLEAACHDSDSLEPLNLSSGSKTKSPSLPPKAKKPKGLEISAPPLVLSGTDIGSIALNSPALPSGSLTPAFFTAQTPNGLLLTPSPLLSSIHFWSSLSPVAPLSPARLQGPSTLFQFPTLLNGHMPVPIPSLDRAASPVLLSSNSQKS
In short: as §1

FEV = target: T5, FEV (Homo sapiens, UniProt Q99581 1-238)
T5 sequence: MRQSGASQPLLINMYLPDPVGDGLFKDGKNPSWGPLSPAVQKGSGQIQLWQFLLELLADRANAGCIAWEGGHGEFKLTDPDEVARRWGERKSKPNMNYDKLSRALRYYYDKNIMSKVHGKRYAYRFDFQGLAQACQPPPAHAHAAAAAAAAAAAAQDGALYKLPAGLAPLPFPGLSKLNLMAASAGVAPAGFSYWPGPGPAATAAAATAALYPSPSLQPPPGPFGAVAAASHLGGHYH
In short: as §1

ETV5 = ETV5 (Homo sapiens, UniProt P41161 1-510)
Chain of ETV5 (P41161 whole entry): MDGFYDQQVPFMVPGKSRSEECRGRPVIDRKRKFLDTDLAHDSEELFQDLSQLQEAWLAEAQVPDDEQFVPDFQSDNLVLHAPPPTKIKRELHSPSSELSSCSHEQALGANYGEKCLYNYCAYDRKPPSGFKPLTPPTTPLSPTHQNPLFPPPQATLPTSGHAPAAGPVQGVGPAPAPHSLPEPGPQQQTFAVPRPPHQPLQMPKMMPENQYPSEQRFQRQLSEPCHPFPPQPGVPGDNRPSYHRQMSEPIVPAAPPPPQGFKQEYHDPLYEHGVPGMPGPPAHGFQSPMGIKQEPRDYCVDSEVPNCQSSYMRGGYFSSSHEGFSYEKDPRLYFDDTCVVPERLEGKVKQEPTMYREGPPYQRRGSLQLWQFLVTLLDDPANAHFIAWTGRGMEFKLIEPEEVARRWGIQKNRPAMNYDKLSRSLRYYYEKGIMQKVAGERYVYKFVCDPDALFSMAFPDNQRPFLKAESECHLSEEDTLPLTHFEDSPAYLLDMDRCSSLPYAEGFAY
In short: as §1

SPIC = target: T6, SPIC (Homo sapiens, UniProt Q8N5J4 1-248)
T6 sequence: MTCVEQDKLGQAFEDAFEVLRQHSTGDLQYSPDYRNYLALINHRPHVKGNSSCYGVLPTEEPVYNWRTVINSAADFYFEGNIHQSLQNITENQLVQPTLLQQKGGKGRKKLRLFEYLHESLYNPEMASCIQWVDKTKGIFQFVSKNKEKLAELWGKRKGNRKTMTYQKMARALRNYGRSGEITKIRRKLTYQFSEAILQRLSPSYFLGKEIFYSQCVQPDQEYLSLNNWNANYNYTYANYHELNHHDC
In short: as §1

ELF4 = ELF4 (Homo sapiens, UniProt Q99607 1-663)
Chain of ELF4 (Q99607 whole entry): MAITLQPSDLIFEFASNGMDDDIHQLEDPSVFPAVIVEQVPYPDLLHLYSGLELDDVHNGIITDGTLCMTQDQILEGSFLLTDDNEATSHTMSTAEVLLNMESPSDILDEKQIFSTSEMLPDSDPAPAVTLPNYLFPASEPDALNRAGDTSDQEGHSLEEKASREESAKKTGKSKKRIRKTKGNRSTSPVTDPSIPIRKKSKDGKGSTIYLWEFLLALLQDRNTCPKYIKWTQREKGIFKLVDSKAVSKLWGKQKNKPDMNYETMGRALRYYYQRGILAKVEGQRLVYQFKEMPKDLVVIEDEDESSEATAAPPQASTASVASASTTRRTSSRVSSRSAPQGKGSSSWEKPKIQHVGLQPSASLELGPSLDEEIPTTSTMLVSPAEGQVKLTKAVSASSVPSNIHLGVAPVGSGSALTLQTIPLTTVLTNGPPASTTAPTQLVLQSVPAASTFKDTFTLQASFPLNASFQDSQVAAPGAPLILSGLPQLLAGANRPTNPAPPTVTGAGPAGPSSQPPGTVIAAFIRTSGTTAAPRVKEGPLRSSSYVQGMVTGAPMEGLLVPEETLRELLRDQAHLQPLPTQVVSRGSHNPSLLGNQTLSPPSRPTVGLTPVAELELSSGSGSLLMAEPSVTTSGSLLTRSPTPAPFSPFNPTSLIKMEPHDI
In short: as §1

ETV1 = ETV1 (Homo sapiens, UniProt P50549 1-477)
Chain of ETV1 (P50549 whole entry): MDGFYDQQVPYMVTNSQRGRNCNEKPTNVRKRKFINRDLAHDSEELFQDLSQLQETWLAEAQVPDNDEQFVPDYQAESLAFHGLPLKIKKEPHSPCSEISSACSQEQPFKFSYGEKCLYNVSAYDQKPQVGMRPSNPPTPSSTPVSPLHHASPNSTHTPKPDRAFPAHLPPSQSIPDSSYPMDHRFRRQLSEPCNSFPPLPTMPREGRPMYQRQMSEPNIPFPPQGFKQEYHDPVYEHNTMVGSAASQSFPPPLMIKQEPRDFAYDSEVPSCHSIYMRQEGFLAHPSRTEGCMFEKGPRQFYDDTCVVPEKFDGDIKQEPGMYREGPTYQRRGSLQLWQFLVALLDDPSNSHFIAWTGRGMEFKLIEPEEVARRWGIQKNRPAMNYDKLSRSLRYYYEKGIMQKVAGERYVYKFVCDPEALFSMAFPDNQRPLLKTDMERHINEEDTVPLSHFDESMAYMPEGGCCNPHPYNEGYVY
In short: as §1

ERF = target: T7, ERF (Homo sapiens, UniProt P50548 1-548)
T7 sequence: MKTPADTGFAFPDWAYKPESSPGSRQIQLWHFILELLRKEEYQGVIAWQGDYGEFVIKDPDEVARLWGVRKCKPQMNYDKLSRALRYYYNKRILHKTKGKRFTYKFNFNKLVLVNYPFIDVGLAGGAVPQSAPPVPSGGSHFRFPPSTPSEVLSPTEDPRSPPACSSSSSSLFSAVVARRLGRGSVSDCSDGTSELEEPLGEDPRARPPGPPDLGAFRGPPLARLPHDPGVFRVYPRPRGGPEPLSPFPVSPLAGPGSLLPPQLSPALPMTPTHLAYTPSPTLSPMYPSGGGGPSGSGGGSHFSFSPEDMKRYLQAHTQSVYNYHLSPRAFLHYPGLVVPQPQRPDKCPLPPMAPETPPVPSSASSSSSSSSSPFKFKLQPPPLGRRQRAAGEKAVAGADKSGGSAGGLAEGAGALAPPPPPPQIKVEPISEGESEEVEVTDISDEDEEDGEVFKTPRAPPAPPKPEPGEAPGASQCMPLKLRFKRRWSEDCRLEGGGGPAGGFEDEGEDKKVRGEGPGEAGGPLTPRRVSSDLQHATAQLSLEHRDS
In short: as §1

ETV3L = target: T8, ETV3L (Homo sapiens, UniProt Q6ZN32 1-361)
T8 sequence: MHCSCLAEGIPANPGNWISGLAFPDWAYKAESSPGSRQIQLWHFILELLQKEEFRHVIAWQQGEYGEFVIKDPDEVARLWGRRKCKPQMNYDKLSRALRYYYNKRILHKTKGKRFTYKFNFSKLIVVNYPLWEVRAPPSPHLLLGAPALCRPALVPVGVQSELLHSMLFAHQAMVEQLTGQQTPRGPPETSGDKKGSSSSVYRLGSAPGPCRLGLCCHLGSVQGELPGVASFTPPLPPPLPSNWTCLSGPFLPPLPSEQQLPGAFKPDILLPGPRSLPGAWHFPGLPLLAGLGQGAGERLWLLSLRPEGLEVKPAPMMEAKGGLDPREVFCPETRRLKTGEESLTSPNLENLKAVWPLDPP
In short: as §1

ETS2 = target: T9, ETS2 (Homo sapiens, UniProt P15036 1-469)
T9 sequence: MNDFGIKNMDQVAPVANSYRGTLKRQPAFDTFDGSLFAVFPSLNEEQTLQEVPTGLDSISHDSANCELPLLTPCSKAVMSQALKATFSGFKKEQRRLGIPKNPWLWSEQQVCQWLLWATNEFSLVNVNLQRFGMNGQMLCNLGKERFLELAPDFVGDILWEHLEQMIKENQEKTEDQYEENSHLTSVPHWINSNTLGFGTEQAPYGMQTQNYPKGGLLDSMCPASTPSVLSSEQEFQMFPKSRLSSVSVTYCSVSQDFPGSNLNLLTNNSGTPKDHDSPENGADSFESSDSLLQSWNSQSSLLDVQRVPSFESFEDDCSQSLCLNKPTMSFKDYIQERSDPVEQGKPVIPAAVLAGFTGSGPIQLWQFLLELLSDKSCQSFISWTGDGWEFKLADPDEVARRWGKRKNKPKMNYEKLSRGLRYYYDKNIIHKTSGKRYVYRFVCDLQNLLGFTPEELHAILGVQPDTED
In short: as §1

ETV3 = target: T10, ETV3 (Homo sapiens, UniProt P41162-2 1-143)
T10 sequence: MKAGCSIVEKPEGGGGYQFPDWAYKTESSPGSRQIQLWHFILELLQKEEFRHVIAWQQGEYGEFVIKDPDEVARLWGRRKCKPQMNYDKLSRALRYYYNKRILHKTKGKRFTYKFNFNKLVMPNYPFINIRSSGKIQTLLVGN
In short: as §1

ETV6 = ETV6 (Homo sapiens, UniProt P41212 1-452)
Chain of ETV6 (P41212 whole entry): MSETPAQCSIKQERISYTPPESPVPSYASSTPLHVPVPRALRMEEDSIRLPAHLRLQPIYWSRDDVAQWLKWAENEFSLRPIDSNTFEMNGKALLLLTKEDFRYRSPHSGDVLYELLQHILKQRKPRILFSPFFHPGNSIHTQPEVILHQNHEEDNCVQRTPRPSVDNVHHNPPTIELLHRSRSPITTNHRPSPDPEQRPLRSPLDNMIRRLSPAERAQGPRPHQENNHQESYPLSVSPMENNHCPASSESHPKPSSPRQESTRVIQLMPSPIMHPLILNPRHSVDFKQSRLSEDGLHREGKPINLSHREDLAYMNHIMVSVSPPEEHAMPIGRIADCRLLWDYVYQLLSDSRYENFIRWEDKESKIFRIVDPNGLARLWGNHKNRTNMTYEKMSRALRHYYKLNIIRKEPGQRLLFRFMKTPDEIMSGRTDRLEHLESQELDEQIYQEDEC
In short: as §1

GABPA = target: T11, GABPA (Homo sapiens, UniProt Q06546 1-454)
T11 sequence: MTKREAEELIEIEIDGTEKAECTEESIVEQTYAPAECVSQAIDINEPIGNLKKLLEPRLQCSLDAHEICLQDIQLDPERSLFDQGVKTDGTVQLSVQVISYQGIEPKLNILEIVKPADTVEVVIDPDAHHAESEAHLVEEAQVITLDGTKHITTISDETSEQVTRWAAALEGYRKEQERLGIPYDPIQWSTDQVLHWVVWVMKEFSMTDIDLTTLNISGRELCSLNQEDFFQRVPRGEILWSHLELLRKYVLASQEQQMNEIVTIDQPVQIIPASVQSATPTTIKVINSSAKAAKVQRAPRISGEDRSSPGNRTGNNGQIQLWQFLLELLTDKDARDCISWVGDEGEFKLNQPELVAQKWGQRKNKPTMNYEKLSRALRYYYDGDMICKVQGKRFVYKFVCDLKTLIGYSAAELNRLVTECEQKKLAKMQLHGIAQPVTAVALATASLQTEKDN
In short: as §1

SPI1 = SPI1 (Homo sapiens, UniProt P17947 1-270)
In short: as §1

Sequence: ACCACA
- binding signal (FLI1): 1.05 fold enrichment (6-mer frequency, TF over GST control)
- binding signal (ELK1): 1.1 fold enrichment (6-mer frequency, TF over GST control)
- binding signal (ELF1): 1.08 fold enrichment (6-mer frequency, TF over GST control)
- binding signal (EHF): 1.11 fold enrichment (6-mer frequency, TF over GST control)
- binding signal (SPIB): 1.04 fold enrichment (6-mer frequency, TF over GST control)
- binding signal (ELK3): 1.14 fold enrichment (6-mer frequency, TF over GST control)
- binding signal (FEV): 1.05 fold enrichment (6-mer frequency, TF over GST control)
- binding signal (ETV5): 1.03 fold enrichment (6-mer frequency, TF over GST control)
- binding signal (SPIC): 1.1 fold enrichment (6-mer frequency, TF over GST control)
- binding signal (ELF4): 1.11 fold enrichment (6-mer frequency, TF over GST control)
- binding signal (ETV1): 1.09 fold enrichment (6-mer frequency, TF over GST control)
- binding signal (ERF): 1.05 fold enrichment (6-mer frequency, TF over GST control)
- binding signal (ETV3L): 1.16 fold enrichment (6-mer frequency, TF over GST control)
- binding signal (ETS2): 1.06 fold enrichment (6-mer frequency, TF over GST control)
- binding signal (ETV3): 1.02 fold enrichment (6-mer frequency, TF over GST control)
- binding signal (ETV6): 1.08 fold enrichment (6-mer frequency, TF over GST control)

Sequence: GCGCGC
- binding signal (FLI1): 1 fold enrichment (6-mer frequency, TF over GST control)
- binding signal (ELK1): 1.11 fold enrichment (6-mer frequency, TF over GST control)
- binding signal (GABPA): 1.05 fold enrichment (6-mer frequency, TF over GST control)
- binding signal (EHF): 1.06 fold enrichment (6-mer frequency, TF over GST control)
- binding signal (SPI1): 1.05 fold enrichment (6-mer frequency, TF over GST control)
- binding signal (SPIB): 1.18 fold enrichment (6-mer frequency, TF over GST control)
- binding signal (ELK3): 1.01 fold enrichment (6-mer frequency, TF over GST control)
- binding signal (ETV5): 1.08 fold enrichment (6-mer frequency, TF over GST control)
- binding signal (SPIC): 1.15 fold enrichment (6-mer frequency, TF over GST control)
- binding signal (ELF4): 1.08 fold enrichment (6-mer frequency, TF over GST control)
- binding signal (ETV1): 1.09 fold enrichment (6-mer frequency, TF over GST control)
- binding signal (ERF): 1.22 fold enrichment (6-mer frequency, TF over GST control)
- binding signal (ETV3L): 1 fold enrichment (6-mer frequency, TF over GST control)
- binding signal (ETV3): 1.02 fold enrichment (6-mer frequency, TF over GST control)
- binding signal (ETV6): 1.03 fold enrichment (6-mer frequency, TF over GST control)
